ATXN2 expr inh = reduces ATXN2 reporter expression in HEK-293 cells | HEK-293 ATXN2-luciferase reporter, luminescence, 24 h | Potency, µM (doses to about 57 µM), hits mostly inhibitors | hit rate 0.72% among 360,000; also: nearly all actives have a fitted effect of over 55% in size
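ATXN2-luciferase reporter cells (luciferase flanked by upstream and downstream ATXN2 gene portions) were treated 24 h at 37 °C with compounds at up to 57 uM. SteadyGlo luminescence gave expression; GF-AFC fluorescence gave viability.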
ATXN viability = viability counter-screen for ATXN expression inhibitors | AID 651635 | Potency, µM (series often up to 56.7 µM), hits mostly cytotoxic | S2 cells (HEK-293 line with an ATXN2-luciferase reporter) viability, CellTiter-Fluor protease fluorescence, 24 h | hit rate 0.49% among 400,000; also: nearly all actives have a fitted effect of over 40% in size
PINK1 expr mod = modulators of PINK1 expression | Potency, µM (highest dose often 76.6 µM), hits mostly activators | PINK1 immunofluorescence, high-content cytometry, 24 h | hit rate 0.2% among 410,000; active = well fitted activation curve with a large enough effect; inconclusive = small, poorly fitted or top-dose-only effect; cell line not stated here; also: nearly all actives have a fitted effect of over 65% in size
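PINK1 protein, normally rapidly degraded, was detected by immunofluorescence after 24 hour compound treatment of a stable cell line. Titration data (5 concentrations) came from laser-scanning cytometry, with CCCP-treated wells as controls.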
MCF10A rereplic = induces DNA re-replication in MCF 10a normal breast cells. hit rate 2.9% among 350,000. AID 624296. Potency, µM (top dose mostly 46.1 µM), actives largely listed as activators. MCF 10A DNA re-replication, Hoechst nuclear intensity, 48 h; also: nearly all actives have a fitted effect of over 50% in size
SW480 rereplic = induces DNA re-replication in SW480 colon adenocarcinoma cells; SW480 DNA re-replication, Hoechst DNA content imaging, 48 h; Potency, µM (top dose mostly 46.1 µM), actives largely listed as activators; hit rate 1.8% among 340,000; also: nearly all actives have a fitted effect of over 55% in size
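Compounds, transferred as 23 nL by pin tool, were incubated with cells for 48 hr; DNA content per nucleus was then quantified by Hoechst staining and fluorescence plate imaging.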
IL-1B inflam inh = inhibitors of inflammasome signaling (IL-1 beta secretion); hit rate 4.7% among 360,000; activity change, % at 57.5 µM; AID 743279; THP-1 LPS/ATP IL-1B secretion, AlphaLISA, 16 h; stronger effect = lower value; in the data active = activity change below about -50%; inconclusive = mostly about -30% to -49%
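Secreted IL-1B measured by AlphaLISA bead assay after 16 h compound exposure of THP-1 cells; compounds (final up to 57.5 uM) added 1 h before LPS (250 ng/mL) and ATP (1.25 mM) stimulation; lower signal means less secretion.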
A number is an active result; 0 = inactive; ? = inconclusive; - = not tested or not shown; [ ] = dose if it differs, or a comment. Rows were chosen to be rich in hits. Some 7.1% of all compounds tested hit in one or more screens of this group. Unless noted, calls follow the shape of the dose curve; as a rule, active = well fitted curve in the direction sought with a large enough effect; inconclusive = small, poorly fitted or top-dose-only effect, or another doubt; inactive = no such curve, though single readings can be large; an effect the other way counts as inactive or inconclusive.

SMILES	ATXN2 expr inh	ATXN viability	PINK1 expr mod	MCF10A rereplic	SW480 rereplic	IL-1B inflam inh
COc1ccc(C=CC(=O)c2c(OC)cc(OC)c(OC)c2O)cc1	0	0	0	?	?	-62.7
O=C(C=CC#Cc1cccc(NS(=O)(=O)c2ccccc2)c1)NO	0	-	-	-	-	-
COc1ccc(S(=O)(=O)c2nnn(-c3ccc(C(C)C)cc3)c2C)cc1	0	0	0	-	-	-
N#Cc1c(N)c(C#N)c(-c2ccc3c(c2)OCO3)c2c1CCCC2	0	0	0	0	0	0
Cc1ccc(-c2onc(C)c2C)cc1S(=O)(=O)NCc1ccco1	-	-	0	-	-	-
CCn1c(C)c(C(C)=O)c(N2CCN(c3cccc(Cl)c3)CC2)nc1=S	0	0	0	0	0	0
O=P(OC1CCCCC1)(OC1CCCCC1)C(Nc1ccccc1)c1cccnc1 (centres undefined)	0	?	0	?	0	-72.0
CCNC(=S)N/N=C/c1cc(C)n(-c2ccc(Cl)cc2)c1C	0	?	0	?	0	?
O=C(c1cccs1)N1CCN=C1SCc1cccnc1	0	0	0	0	0	-78
CCCc1nc2ccc(NC(=O)c3cccs3)cc2c(=O)n1Cc1ccc(Cl)cc1	-	?	0	0	0	0
N#Cc1c(-c2ccc(F)cc2)cc(-c2cccs2)nc1SCC(=O)O	-	0	0	23µM	?	0
COc1cc(C2=NOC(C(=O)NCc3ccco3)C2)cc(OC)c1OC (centres undefined)	0	?	11.2µM	?	?	0
CCOc1ccc(CCNC(=O)Cn2ncn3c(cc4ccccc43)c2=O)cc1OCC	-	-	0	-	-	-
Cc1ccc(N2CC(C(=O)N3CCC(C(=O)Nc4cccc(Br)c4)CC3)CC2=O)cc1 (centres undefined)	0	0	0	?	0	?
O=C(Nc1cc(Cl)ccc1-n1cncn1)c1cc(F)c(F)c(F)c1F	0	?	0	0	0	-93
Cc1c(N)cc[n+](CC(=O)c2ccccc2)c1C	0	0	?	0	?	-70
Cc1ccc(Cl)cc1N(C)C(=O)c1sc2nc3n(c(=O)c2c1C)CCCC3	-	-	0	-	-	-
Cc1cc(C)cc(NC(=O)CSc2oc(-c3ccccc3)nc2S(=O)(=O)c2ccccc2)c1	0	0	0	-	-	-
Cc1ccc(/C=N/N2C(=S)SC(C)(C)C2N(O)C(=O)Nc2ccc([N+](=O)[O-])cc2)cc1 (centres undefined)	0	0	?	?	?	-70
COc1cc(C(=O)OCC(C)=O)ccc1OCc1c(C)noc1C	0	0	0	21µM	16µM	0
COc1ccccc1OCC(=O)/C=C1/N(C)c2ccccc2C1(C)C	0	0	0	0	0	0
CS(=O)(=O)c1ccc(C(=O)OCC(=O)NC23CC4CC(CC(C4)C2)C3)cc1[N+](=O)[O-]	?	?	0	4.1µM	?	-107
Cc1ccc(N/C=C/c2onc(C)c2[N+](=O)[O-])cc1	-	0	0	0	0	0
CCN(c1ccccc1)S(=O)(=O)c1ccc(C(=O)Nc2cccc(NC(C)=O)c2)cc1	0	?	0	0	0	0
COc1ccc(CN(C)CC(O)COc2ccc(C(=O)c3ccccc3)cc2)c(OC)c1OC (centres undefined)	0	?	0	0	?	-66.9
SMILES	ATXN2 expr inh	ATXN viability	PINK1 expr mod	MCF10A rereplic	SW480 rereplic	IL-1B inflam inh
COc1ccc(NC(=O)/C(Cl)=C(/Cl)S(=O)(=O)Cc2ccc(C)cc2)cn1	7.1µM	8.9µM	0	?	2.6µM	-119
CCCCCCN1C[C@H](n2cc(-c3ccc(F)cc3)nn2)[C@@H](O)C[C@@H]1c1ccccc1	0	0	0	-	-	0
CC(C)c1onc(C(=O)Nc2sc3c(c2C#N)CCC3)c1[N+](=O)[O-]	0	0	0	0	0	0
O=C(CSc1ccc2ccccc2c1)Nc1ccncc1	0	0	13µM	?	0	0
O=S1(=O)CCC(NC(=S)Nc2ccccc2)C1 (centres undefined)	0	0	0	0	4.1µM	-
Cc1coc2c(C)c3oc(=O)c(CCC(=O)NCCc4ccc(Cl)cc4)c(C)c3cc12	-	-	0	-	-	-
CCOC(=O)C1=C(Cc2ccc(F)cc2)C(=O)c2ccccc2C1=O	?	?	0	?	0	-71.1
COc1ccc(N(C)C(=O)CCn2cnc3onc(-c4ccc(F)cc4)c3c2=O)c(OC)c1	?	?	0	-	-	-
COCCSc1ccccc1C(=O)NCc1cccnc1	0[11.3 µM]	0	0	0	0	-75.9
CCC(C(=O)NC(N)=O)c1ccccc1 (centres undefined)	-	-	-	0	0	-
COc1cccc(Cn2c(N)c(C#N)c3nc4ccccc4nc32)c1OC	0	0	0	?	?	0
Cc1cccc(N=N/C(=C\O)C(=O)c2ccc(Br)cc2)c1	0	-	0	?	?	-85
CCOc1ccc(N2CC(c3nc4ccccc4n3CCCOc3ccccc3OC)CC2=O)cc1 (centres undefined)	?	17.8µM	0	-	-	-
COc1ccc(-c2csc(N(CCCN(C)C)C(=O)c3ccc(OC)c(OC)c3)n2)cc1	-	0	0	-	-	0
Cc1cc[n+](C(C)C(=O)c2ccc(-c3ccccc3)cc2)cc1 (centres undefined)	?	0	0	0[9.22 µM]	0	-58
Cc1ccc(-n2c3nc(=O)n(C)c(=O)c-3cc3ccccc32)c(C)c1	0	0	0	-	-	-
NC(=O)/C=C\c1cn(-c2ccccc2)nc1-c1ccc2c(c1)OCCO2	0	?	0	?	0	-59.9
CCOC(=O)N(C)C[C@@H]1OCc2ccccc2-c2c(n(C)c3ccccc23)C(=O)N([C@H](C)CO)C[C@H]1C	0	0	0	-	-	0
CC1(C)CC2CC(C)(CN2C(=O)c2cc(-c3ccc(O)cc3)on2)C1 (centres undefined)	0	?	0	?	0	-61.6
CCc1ccc(NC(=O)c2ccc3c(c2)N(Cc2ccc(C)cc2)CCS3)cc1	0	0	0	-	-	-
COc1ccc(-n2nnnc2/C=C/Nc2cc(C(F)(F)F)ccc2OC)cc1	0	0	0	0	0	0
Cc1ccc(S(=O)(=O)N2C(=O)c3cccc4cccc2c34)cc1	?	0	0	9.2µM	?	0
O=[N+]([O-])c1cnc(Sc2ccncn2)s1	-	3.16µM	0	0	?	-71.5
Cc1ccc(C)c(NC(=O)CN(C)C(=O)c2ccc3[nH]c4c(c3c2)CC(C)CC4)c1 (centres undefined)	0	0	0	0	0	-54

Bioassay records as filed in PubChem.
